Assay outcomes deposited in PubChem BioAssay by Johns Hopkins Ion Channel Center.
An excerpt weighted towards active compounds, which were near 1.6% of everything screened.
KCNQ2 pot: potentiators of rat KCNQ2 potassium channel. Potassium voltage-gated channel subfamily KQT member 2 (Rattus norvegicus), O88943. hit rate 0.54% among 310,000. B-score at 10 µM. CHO-K1 KCNQ2, FluxOR thallium flux fluorescence; active compounds read high;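 active = fluorescence ratio B-score at least 3 SD of library B-scores, with initial fluorescence B-score within 3 of them, cut at about 5.3 in these data; same plate scores as AID 2156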;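 also: B-score of peak minus minimum over baseline fluorescence ratio after K+ and Tl+ stimulus; positive B-score means potentiation of KCNQ2 with more thallium influx and brighter signal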
KCNQ2 inh: rat KCNQ2 potassium channel inhibitors, primary screen, cell-based, CHO-K1, FluxOR thallium flux, B-score; 20 min; active compounds read low; B-score at 10 µM; hit rate 1.1% among 310,000;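 active = fluorescence ratio B-score at most minus 3 library SDs, with starting brightness B-score within 2 library SDs, cut at about -5.5 in these data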
Kir21 confirm: mouse Kir2.1 channel blockers, retest, confirmation, cell-based, FluxOR thallium flux, duplicate; hit rate 41% among 2,300; shares compounds with KCNQ2 pot; Kir2.1-expressing cells, FluxOR thallium flux fluorescence; active compounds read low; Tl flux remaining, % of negative control (active compounds read low), % at 10 µM;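 active = Primary-screen hit whose thallium flux fell at least 3 control SD below untreated wells in both duplicates, with normal baseline fluorescence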;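 also: 0% = blank wells without stimulus and 100% = stimulated no-compound controls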
Target sequence (P35561 whole entry, looked up): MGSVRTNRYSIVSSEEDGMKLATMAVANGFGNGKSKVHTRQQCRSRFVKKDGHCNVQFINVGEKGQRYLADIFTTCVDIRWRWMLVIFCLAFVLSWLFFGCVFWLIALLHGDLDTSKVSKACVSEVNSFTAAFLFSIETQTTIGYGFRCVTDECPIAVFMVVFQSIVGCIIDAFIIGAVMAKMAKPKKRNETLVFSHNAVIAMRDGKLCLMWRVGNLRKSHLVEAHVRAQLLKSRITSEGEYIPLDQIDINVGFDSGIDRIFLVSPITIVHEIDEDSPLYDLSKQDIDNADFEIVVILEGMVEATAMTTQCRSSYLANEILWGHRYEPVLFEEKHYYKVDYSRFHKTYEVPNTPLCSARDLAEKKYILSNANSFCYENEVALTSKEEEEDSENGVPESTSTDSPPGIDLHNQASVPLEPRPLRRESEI
HEK293 ctr: parental HEK293 activity in Kir2.1 inhibitor counter-screen | shares compounds with KCNQ2 pot | parental HEK293 cells, FluxOR thallium flux fluorescence; 0% = unstimulated blank wells | FluxOR signal as % of negative control (100 = no effect), % at 10 µM | hit rate 19% among 2,300 | AID 2105;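 active = dye signal at least 3 control SD above or below untreated wells in both duplicates, raw fluorescence within 3, either direction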;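 also: percent is based on the flux ratio of peak minus minimum fluorescence over baseline F0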
CHO-K1 ctr: nonspecific thallium flux increase in parental CHO-K1, confirmation, counter-screen for KCNQ2 potentiator project, cell-based, FluxOR thallium flux, duplicate; shares compounds with KCNQ2 pot; hit rate 43% among 1,200; parental CHO-K1 cells, FluxOR thallium flux fluorescence; zero = vehicle mean+3SD, 100% = vehicle-minus-blank window; activity increase over 3SD of controls, % at 10 µM;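 active = signal rise of at least 3 SD above the untreated control mean, in both duplicate wells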;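 also: counter screen of KCNQ2 potentiator hits so any rise reflects channel-independent effects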
KCNQ1 pot spec: human KCNQ1 channel potentiation off-target, confirmation, selectivity assay for KCNQ2 potentiator project, cell-based, CHO, FluxOR thallium flux. shares compounds with KCNQ2 pot. CHO KCNQ1 stable, FluxOR thallium flux fluorescence; beyond 3SD, as % of vehicle-control signal. activation over 3SD threshold, % at 10 µM. hit rate 28% among 1,200. AID 2283, 2010;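 active = fluorescence ratio rise of at least 3 SD of vehicle wells above their mean, in both replicate wells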;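 also: 0% = vehicle mean plus 3 SD and 100% = vehicle minus unstimulated blank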
KCNQ2 pot conf: rat KCNQ2 channel potentiators, confirmation, cell-based, CHO, FluxOR thallium flux, duplicate; shares compounds with KCNQ2 pot; CHO-KCNQ2 cells, FluxOR thallium flux fluorescence; potentiation, less the hit threshold, % at 10 µM; hit rate 68% among 1,200;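 active = fluorescence ratio rising 3 SD or more over the vehicle control mean in both replicates, plus primary screen hit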;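 also: peak minus minimum thallium fluorescence divided by baseline after K/Tl stimulus; 0% = vehicle mean plus 3 SD and 100% = vehicle minus unstimulated blank difference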
Kir2-1 sel: mouse Kir2.1 channel activation off-target, confirmation, selectivity assay for KCNQ2 potentiator project, cell-based, HEK293, FluxOR thallium flux. shares compounds with KCNQ2 pot. HEK293 Kir2.1, FluxOR thallium flux fluorescence. activity over 3SD threshold, % at 10 µM. hit rate 2% among 1,200;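 active = fluorescence ratio rise of at least 3 SD above the vehicle-control mean, seen in both replicates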;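 also: 0% = vehicle mean plus 3 SD and 100% = vehicle minus no-stimulus blank window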
KCNQ2 W236L pot: potentiators of retigabine-insensitive KCNQ2 W236L, mechanism study for KCNQ2 potentiator project, cell-based, rat KCNQ2 W236L, CHO, automated patch clamp. AID 2558, 2010. automated patch clamp current. current increase over 3SD of negative controls (%), active compounds read high, % at 25 µM. hit rate 10% among 940. shares compounds with KCNQ2 pot;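 active = current increase at least 3 SD of the untreated controls above them in both duplicate recordings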
Numbers without * were called inactive; i = inactive; nt = not tested or not shown.

SMILES	KCNQ2 pot	KCNQ2 inh	Kir21 confirm	HEK293 ctr	others
OC(COc1c(F)cc(Br)cc1F)CN1CCc2ccccc2C1 (stereo not drawn)	nt	i	26.0%*	i
CCCn1c(=O)c(C(=O)NCCc2ccccc2)c(O)c2ccccc21	nt	i	nt	nt
COCc1cc(CN2CCN(C)CC2)c(O)c2ncccc12	nt	i	nt	nt
COc1cccc(NC(=O)C2CCCN(S(C)(=O)=O)C2)c1 (stereo not drawn)	1.34	i	nt	nt
Cc1ccccc1-n1nc2c(c1NC(=O)c1ccco1)CS(=O)(=O)C2	0.64	i	nt	nt
CC(=O)Nc1ccc(S(=O)(=O)N[C@@H](C)C(=O)OCc2ccc(Cl)cc2)cc1	0.03	i	nt	nt
O=C1c2ccc3c4c(ccc(c24)C(=O)N1c1ccc(O)cc1)C(=O)N(c1ccc(O)cc1)C3=O	11.4*	i	i	i	CHO-K1 ctr=2.5*;KCNQ1 pot spec=44.6*;KCNQ2 pot conf=-11.5;Kir2-1 sel=-29.8
COc1cc(C)c(COc2ncnc3ccccc23)cc1OC	nt	i	nt	nt
CC(O)c1ccc(Oc2cnccn2)cc1 (stereo not drawn)	nt	i	nt	nt
CCCn1nc(NS(=O)(=O)c2cccc3nonc23)c2cc3ccccc3nc21	1.6	i	nt	nt
O=C(O)c1cc(-c2ccc(-c3c(-c4ccc5c(c4)OCO5)noc3-c3ccsc3)cc2)nc2ccccc12	nt	i	nt	nt
CN(C)S(=O)(=O)c1ccc(NC(=O)CN2CCC(Cc3ccccc3)CC2)cc1	4.32	i	nt	nt
S=c1nccc(-c2ccc(Cl)cc2)[nH]1	nt	i	nt	nt
Cc1ccc(-n2nc3c(=O)n(C(C)C(=O)NCCCc4ccccc4)nc(C)c3c2C)cc1 (stereo not drawn)	nt	i	nt	nt
O=C(COC(=O)/C=C/c1ccc(Cl)cc1Cl)NCc1ccco1	0.48	i	nt	nt
CCCCCCCCCCOC(=O)Cn1c(COc2ccc(OC)cc2)[n+](C)c2ccccc21	1.65	i	i	i
Cc1nn(-c2ccc(Cl)nn2)c(=O)c2ccccc12	0.01	i	nt	nt
COc1ccc(Nc2nc(N3CCCCC3)nc3ccccc23)c(OC)c1	nt	i	i	i
C#C[C@]1(O)CC[C@H]2[C@@H]3[C@H](C)CC4=C(CCC(=O)C4)[C@H]3CC[C@@]21C	nt	i	nt	nt
CC1=NOC(=O)/C1=C\c1ccc(-c2ccc(Br)cc2C(=O)O)o1	1.18	i	nt	nt
CC(C)CC(=O)Nc1c2c(nn1-c1ccc(F)cc1)CS(=O)(=O)C2	0.23	i	nt	nt
COc1cccc2c1C(=O)CC1C2CCC2CC(=O)CCC21C (stereo not drawn)	0.03	i	nt	nt
CCS(=O)(=O)c1ccc2oc(SCC(=O)NC(C)C3CC4CCC3C4)nc2c1 (stereo not drawn)	10.1*	i	i	i	CHO-K1 ctr=-16.9;KCNQ1 pot spec=-14.4;KCNQ2 pot conf=20.7*;Kir2-1 sel=-36.8;KCNQ2 W236L pot=i
COc1cc(/C=N/NC(=O)CC#N)ccc1Oc1nc(Cl)ncc1F	1.26	i	nt	nt
Cc1ccc(S(=O)(=O)N2CCN(C(=O)COC(=O)CCOc3ccc(C(C)(C)C)cc3)CC2)cc1	1.84	i	nt	nt
SMILES	KCNQ2 pot	KCNQ2 inh	Kir21 confirm	HEK293 ctr	others
NC(N)=N/N=C/c1ccc(OCc2ccccc2)cc1	-6.77	-6.77*	16.5%*	i
CCCCN(C(=O)/C=C/c1ccccc1)C1CCS(=O)(=O)C1 (stereo not drawn)	0.07	i	nt	nt
N#CCC(=O)c1ccccc1Oc1ccc(Cl)cc1	nt	i	nt	nt
O=c1c(O)c(-c2cccs2)oc2ccccc12	12.5*	i	i	i	CHO-K1 ctr=9.6*;KCNQ1 pot spec=-32.7;KCNQ2 pot conf=65.6*;Kir2-1 sel=-35.6;KCNQ2 W236L pot=i
O=C(Nc1ccccc1F)Nc1ccc([N+](=O)[O-])cc1Cl	nt	i	nt	nt
Clc1ccc(OCCCNCc2ccccc2)c2ccccc12	-7.61	-7.61*	13.5%*	73.5%*
C/C(=N\Nc1nncc2ccccc12)c1ccc(C(C)(C)C)cc1	5.94*	i	i	i	CHO-K1 ctr=65.2*;KCNQ1 pot spec=-21.4;KCNQ2 pot conf=-32.9;Kir2-1 sel=-40.0
O=C(NNc1ncc(C(F)(F)F)cc1Cl)c1ccc(Cl)c(Cl)c1	12.3*	i	i	i	CHO-K1 ctr=-12.2;KCNQ1 pot spec=-19.2;KCNQ2 pot conf=1.2*;Kir2-1 sel=-30.2;KCNQ2 W236L pot=6.1%*
O=C(c1cc(COc2ccc(F)c(F)c2)on1)N1CCN(C2CCCCC2)C(=O)C1	0.18	i	nt	nt
CCNC(=S)NNC(=O)CCc1nc2cc(Cl)ccc2n(Cc2ccccc2)c1=O	0.23	i	nt	nt
CSc1nc(O)c(C(c2ccc(OC(C)C)cc2)c2c(O)nc(SC)[nH]c2=O)c(=O)[nH]1	nt	i	nt	nt
CCOC(=O)C(C)CC(C)C(=O)N1CCOCCOCCN(C(=O)C(C)CC(C)C(=O)OCC)CCOCC1 (stereo not drawn)	0.55	i	nt	nt
C/C(=C/CCC(C)C1CCC2(C)C3CCC4C(C)(C)C(=O)CCC4(C)C3=CCC12C)C(=O)O (stereo not drawn)	1.57	i	nt	nt
O=C(c1ccc(Cl)c(S(=O)(=O)N2CCCC2)c1)N1CCN(c2ccccn2)CC1	0.71	i	nt	nt
CCC(=O)Nc1ccc(N2CCCCC2)c(C(=O)Nc2ccc(OC)cc2)c1	1.28	i	nt	nt
Nc1[nH]n2c(=O)cc(-c3ccccc3)nc2c1N=Nc1ccccc1	6.6*	i	i	i	CHO-K1 ctr=-27.5;KCNQ1 pot spec=-24.9;KCNQ2 pot conf=9.8*;Kir2-1 sel=-21.4;KCNQ2 W236L pot=i
C/C(=C\C(=O)c1ccccc1)NNC(=O)c1ccc(Cl)cc1	17.6*	i	i	i	CHO-K1 ctr=-14.0;KCNQ1 pot spec=-14.4;KCNQ2 pot conf=-5.0;Kir2-1 sel=-45.3;KCNQ2 W236L pot=i
COC(=O)c1cn(C(=O)c2ccc(F)cc2)c2ccccc12	nt	i	nt	nt
O=c1[nH][nH]c(=O)n1-c1ccccc1	0.01	i	nt	nt
CO/N=C/c1ccc(Sc2ccc(C)cc2)c([N+](=O)[O-])c1	0.8	i	nt	nt
